Records with an inconclusive call do not appear. Active and inactive are the calls of the source. Unless noted, calls follow the shape of the dose curve; as a rule, active = well fitted curve in the direction sought with a large enough effect in the repeat runs; inconclusive = weak or mixed curves; inactive = no such curve, though single readings can be large; an effect the other way counts as inactive or inconclusive.
What was measured:
[1] = qHTS assay for small molecule agonists of the p53 signaling pathway (AID 651631; calls by dose curve; also: nearly all actives have a fitted effect of over 15% in size)
Procedure, shortened: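 Beta-lactamase reporter activity under p53 response elements was quantified in HCT-116 cells by FRET fluorescence, following 16 h incubation with test compounds at 37 °C and 2 h substrate development at room temperature.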

[2] = qHTS assay for small molecules that induce genotoxicity in human embryonic kidney cells expressing luciferase-tagged ATAD5 (AID 651632); also: nearly all actives have a fitted effect of over 15% in size
Procedure, shortened: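 Quantitative HTS in HEK293T expressing luciferase-tagged ATAD5, whose levels rise upon DNA damage. Exposure ran 16 hr at 37C and 5% CO2, with luminescence read 30 min after Amplite addition at room temperature.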

[3] = qHTS assay for small molecules that induce genotoxicity in human embryonic kidney cells expressing luciferase-tagged ATAD5 - cell viability (AID 651634; calls by dose curve; also: nearly all actives have a fitted effect of over 25% in size)
Procedure, shortened: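 After 15.5 hr incubation with compound at 37C, 5% CO2, HEK293T ATAD5-luciferase cells received CellTiter-Fluor reagent; fluorescence intensity was quantified following 30 min at 37C.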

[4] = qHTS assay for small molecule disruptors of the mitochondrial membrane potential - cell viability (AID 720634; calls by dose curve;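 also: human HepG2 liver cancer cells; series mostly up to about 83 µM; nearly all actives have a fitted effect of over 20% in size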)
Procedure, shortened: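 ATP-based luminescent viability readout (CellTiter-Glo, 30 min, room temperature) in HepG2 cells multiplexed with the m-MPI membrane potential dye; compound exposure lasted 1 hr at 37 C.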

[5] = qHTS assay to test for compound auto fluorescence at 590 nm (red) in HepG2 cells (AID 720674)
Procedure, shortened: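 1 hr compound incubation on HepG2 cells, 37 C, 5% CO2; plate read ex 540 nm / em 590 nm; intensities reported as Rose Bengal sodium equivalents.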

[6] = qHTS assay to test for compound auto fluorescence at 535 nm (green) in HepG2 cells (AID 720675)
[7] = qHTS assay to test for compound auto fluorescence at 460 nm (blue) in HEK293 cells (AID 720678)
Procedure, shortened: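 Triamterene serves as the blue fluorophore standard. Compound signal at 405/460 nm is read in HEK293 wells (2,000 cells, 10% dialyzed FBS) after overnight treatment at 37C.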

[8] = qHTS assay to test for compound auto fluorescence at 590 nm (red) in HEK293 cells (AID 720679)
Procedure, shortened: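 We plated HEK293 cells in 10% dialyzed FBS medium, let them adhere for 4-5 hr, then added 23 nL compound. Overnight at 37C and 5% CO2 preceded fluorescence measurement at 540/590nm.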

[9] = qHTS assay to test for compound auto fluorescence at 535 nm (green) in HEK293 cells (AID 720680)
[10] = qHTS assay to test for compound auto fluorescence at 460 nm (blue) in HEK293 cell free culture (AID 720681)
Procedure, shortened: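 Blue fluorescence (Ex 405/Em 460 nm, triamterene-equivalent) was read immediately after pin transfer of compound or DMSO into medium (DMEM, 10% FBS) without cells.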

[11] = qHTS assay to test for compound auto fluorescence at 535 nm (green) in HEK293 cell free culture (AID 720682)
Procedure, shortened: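 Each library compound, or DMSO control, is added by pintool to medium alone, comprising DMEM and 10% FBS. Emission at 535 nm following 485 nm excitation is quantified against fluorescein.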

[12] = qHTS assay to test for compound auto fluorescence at 590 nm (red) in HEK293 cell free culture (AID 720683)
Procedure, shortened: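 Red-channel autofluorescence of compounds in culture medium (DMEM, 10% FBS), no cells, measured at 540/590 nm. Rose Bengal sodium is the reference fluorophore for equivalence.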

[13] = qHTS assay to test for compound auto fluorescence at 590 nm (red) in HepG2 cell free culture (AID 720684)
Procedure, shortened: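 Cell-free; medium MEM + 10% FBS; compound or DMSO added by pintool; read Ex 540/Em 590 nm; Rose Bengal sodium as red reference fluorophore.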

[14] = qHTS assay to test for compound auto fluorescence at 460 nm (blue) in HepG2 cell free culture (AID 720685)
Procedure, shortened: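 Cell-free plates of MEM plus 10% FBS received 23 nL compound or DMSO vehicle; blue-channel (405/460 nm) intensity scored against triamterene as reference fluorophore.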

[15] = qHTS assay to test for compound auto fluorescence at 535 nm (green) in HepG2 cell free culture (AID 720686)
[16] = qHTS assay to test for compound auto fluorescence at 460 nm (blue) in HepG2 cells (AID 720687)
Procedure, shortened: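 Blue-channel autofluorescence (Ex/Em 405/460 nm, triamterene-equivalent) was measured after 1 hr compound exposure at 37 C, 5% CO2. Cells were HepG2, plated overnight at 37 C in MEM plus 10% FBS.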

[17] = qHTS assay for small molecule agonists of the p53 signaling pathway - cell viability (AID 651633; calls by dose curve;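 also: p53RE-bla HCT reporter cells with a stable beta-lactamase p53 reporter; series mostly up to about 83 µM; nearly all actives have a fitted effect of over 30% in size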)
Procedure, shortened: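 Viability counter-read: CellTiter-Glo luminescence (30 min, room temperature) in the same p53RE-bla plates. These plates had been exposed to compounds for 16 h at 37 C.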

[18] = qHTS assay for small molecule disruptors of the mitochondrial membrane potential (AID 720635)
Procedure, shortened: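 Mitochondrial membrane potential tracked with Mito-MPS dye, red aggregates (ex 540/em 590 nm) against green monomers (ex 490/em 535 nm). Compound treatment 1 hr at 37C, dye 30 min in HepG2.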

[19] = target: Glucocorticoid receptor (Homo sapiens) (UniProt P04150); test: qHTS assay to identify small molecule agonists of the glucocorticoid receptor (GR) signaling pathway (AID 720691; active = well fitted activation curve with a large enough effect in the signal ratio in the repeat runs, not every such curve was filed as active; the % refers to the signal ratio)
Glucocorticoid receptor (Homo sapiens), sequence (P04150 whole entry, looked up): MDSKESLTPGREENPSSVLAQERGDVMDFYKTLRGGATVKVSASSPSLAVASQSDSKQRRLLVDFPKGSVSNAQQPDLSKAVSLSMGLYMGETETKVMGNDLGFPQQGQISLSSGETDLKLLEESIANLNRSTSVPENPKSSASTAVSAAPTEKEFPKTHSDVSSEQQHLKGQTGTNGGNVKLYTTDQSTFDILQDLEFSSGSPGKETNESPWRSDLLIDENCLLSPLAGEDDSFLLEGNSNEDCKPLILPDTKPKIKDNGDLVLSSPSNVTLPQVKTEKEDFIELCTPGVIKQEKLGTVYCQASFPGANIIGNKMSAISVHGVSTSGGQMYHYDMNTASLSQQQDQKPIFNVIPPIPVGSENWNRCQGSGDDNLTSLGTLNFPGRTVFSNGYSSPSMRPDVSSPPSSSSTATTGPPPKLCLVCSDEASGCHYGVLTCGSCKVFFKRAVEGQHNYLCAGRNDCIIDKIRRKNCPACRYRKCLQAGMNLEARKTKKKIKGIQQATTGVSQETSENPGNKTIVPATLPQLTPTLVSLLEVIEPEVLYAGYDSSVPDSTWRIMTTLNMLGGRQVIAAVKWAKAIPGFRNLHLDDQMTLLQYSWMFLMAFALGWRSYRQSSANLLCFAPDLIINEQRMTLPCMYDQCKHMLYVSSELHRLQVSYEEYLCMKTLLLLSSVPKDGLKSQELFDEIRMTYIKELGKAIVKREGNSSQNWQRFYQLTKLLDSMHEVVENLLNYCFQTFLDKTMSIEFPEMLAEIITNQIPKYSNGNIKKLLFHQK
Procedure, shortened: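 Cells: GR-bla HeLa, endogenous GR with stably integrated GRE-beta-lactamase reporter. Treatment 18 h, 37 C, compounds delivered in DMSO. Detection via LiveBLAzer B/G FRET substrate, 2 h RT, fluorescence intensity.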

[20] = target: Glucocorticoid receptor (Homo sapiens) (UniProt P04150); test: qHTS assay to identify small molecule antagonists of the glucocorticoid receptor (GR) signaling pathway (AID 720692; active = well fitted inhibition curve with a large enough effect in the signal ratio in the repeat runs, not every such curve was filed as active; the % refers to the signal ratio)
Procedure, shortened: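 Quantitative HTS in antagonist format: HeLa cells expressing endogenous GR and a stably integrated GRE-bla reporter, stimulated with 5 nM dexamethasone (final) alongside test compounds for 18 h.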
% is scaled to controls: 0 for no effect and ±100 for the full control effect.

COCCOC(=O)C1=C(C)NC(C)=C(C(=O)OC(C)C)C1c1cccc([N+](=O)[O-])c1 (stereo not given)
inactive: outcome [1] | Potency [2] | Potency [3] | outcome [4] | outcome [5] | outcome [6] | outcome [7] | outcome [8] | outcome [9] | outcome [10] | outcome [11] | outcome [12] | outcome [13] | outcome [14] | outcome [15] | outcome [16]

On1nnc2ccccc21
inactive: outcome [1] | outcome [17] | outcome [4] | Potency [18] | outcome [5] | outcome [6] | outcome [7] | outcome [8] | outcome [9] | outcome [10] | outcome [11] | outcome [12] | outcome [13] | outcome [14] | outcome [15] | outcome [16] | Potency [19]

O=C1c2ccccc2C(=O)N1CCl
inactive: outcome [1] | outcome [17] | Potency [3] | outcome [4] | outcome [5] | outcome [6] | outcome [7] | outcome [8] | outcome [9] | outcome [10] | outcome [11] | outcome [12] | outcome [13] | outcome [14] | outcome [15] | outcome [16] | Potency [19]

O=C(OCC1(COC(=O)c2cccnc2)CCCC(COC(=O)c2cccnc2)(COC(=O)c2cccnc2)C1O)c1cccnc1
inactive: outcome [1] | outcome [17] | Potency [3] | outcome [4] | Potency [18] | outcome [5] | outcome [6] | outcome [8] | outcome [9] | outcome [10] | outcome [11] | outcome [12] | outcome [14] | outcome [15] | outcome [16] | Potency [19] | outcome [20]

CC(=O)CCCCn1c(=O)c2c(ncn2C)n(C)c1=O
inactive: outcome [1] | outcome [17] | Potency [3] | outcome [4] | Potency [18] | fluorescence, relative to Rose Bengal [5] 0.0631% [at 18.6 µM] | fluorescence, % of fluorescein control [6] -0.15% [at 18.6 µM] | fluorescence, % of fluorescent control [8] -0.0868% [at 18.6 µM] | fluorescence, % of fluorescein [9] 0.0863% [at 18.6 µM] | fluorescence, % of fluorescent control [10] 0.0365% [at 18.6 µM] | activity change [11] 0.0172% [at 18.6 µM] | fluorescence, % of fluorescent control [12] 0.153% [at 18.6 µM] | fluorescence, % of fluorescent control [14] 0.0657% [at 18.6 µM] | fluorescence, % of fluorescein control [15] -0.0364% [at 18.6 µM] | fluorescence, % of fluorescent control [16] 0.0705% [at 18.6 µM] | Potency [19] | outcome [20]

CC(S)C(=O)NCC(=O)O (stereo not given)
inactive: outcome [1] | outcome [17] | Potency [3] | outcome [5] | outcome [6] | outcome [7] | outcome [8] | outcome [9] | outcome [10] | outcome [11] | outcome [12] | outcome [13] | outcome [14] | outcome [15] | outcome [16]

O=C(O)Cc1ccc(Cl)cc1Cl
inactive: outcome [1] | outcome [17] | Potency [3] | outcome [4] | outcome [5] | outcome [6] | outcome [7] | outcome [8] | outcome [9] | outcome [10] | outcome [11] | outcome [13] | outcome [14] | outcome [15] | outcome [16] | outcome [20]
